MITF inh: human MITF inhibition, primary screen; O75030; AlphaScreen MITF homodimerization, bead proximity signal; inhibition, % at 2.6 µM; 650,000 compounds, 0.91% hits; in the data active means inhibition above about 50%
Target sequence (O75030 whole entry, looked up): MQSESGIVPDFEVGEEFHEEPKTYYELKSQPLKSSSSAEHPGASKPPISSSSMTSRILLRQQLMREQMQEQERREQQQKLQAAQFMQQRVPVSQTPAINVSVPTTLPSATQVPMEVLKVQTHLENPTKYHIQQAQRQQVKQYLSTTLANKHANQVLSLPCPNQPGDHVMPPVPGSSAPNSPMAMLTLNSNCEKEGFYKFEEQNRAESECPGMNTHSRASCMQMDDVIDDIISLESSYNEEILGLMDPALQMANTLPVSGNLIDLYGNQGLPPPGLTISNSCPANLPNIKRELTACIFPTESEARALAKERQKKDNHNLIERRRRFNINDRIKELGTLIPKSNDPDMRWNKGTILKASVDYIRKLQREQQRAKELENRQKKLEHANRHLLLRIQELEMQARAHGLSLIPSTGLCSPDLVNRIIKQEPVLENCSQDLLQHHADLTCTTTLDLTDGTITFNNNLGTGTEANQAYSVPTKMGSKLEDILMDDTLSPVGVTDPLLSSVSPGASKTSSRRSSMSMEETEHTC
FBW7 act: activators of human E3 ligase FBW7 | AlphaScreen FBW7–phospho-cyclin E peptide binding, activator screen | 650,000 compounds, 0.13% hits | normalized activity (activation), % at 26.1 µM; in the data active means normalized activity above about 1.9%;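 further: purified mutant Fbw7 with reduced substrate affinity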
TEAD-YAP block: TEAD-YAP interaction inhibition; HEK-TIYL cells, TEAD-Gal4/YAP UAS-luciferase luminescence; inhibition, % at 9.12 µM; 640,000 compounds, 1.4% hits; in the data active means inhibition above about 32%
GPR151 ag: activates the human receptor GPR151 | Q8TDV0 | PathHunter beta-arrestin GPR151 cells, luminescence | activation, % at 11.2 µM | AID 1508602 | 650,000 compounds, 1% hits; in the data active means activation above about 4.9%
Of the large screens only hits and unclear results are named; the others gave an inactive call; ! = a repeat was not active. Shown are actives, neighbours in structure and some others; about 3.5% of the full set was active somewhere.

COc1ccccc1C1NC(=S)NC2=C1C(=O)CC(C)(C)C2 (stereo not drawn)	none
CCCc1ccc(/C=C/c2ccccc2)nc1	TEAD-YAP block 34
c1nc(NC2CC2)c2[nH]c(Nc3ccc(N4CCOCC4)cc3)nc2n1	TEAD-YAP block 34.7
Cc1cc(C(=O)N/N=C/c2cc([N+](=O)[O-])ccc2O)n[nH]1	MITF inh 59
CC1C(=O)C(=O)/C(=C\c2ccccc2)C1=O (stereo not drawn)	MITF inh 82
CCOc1ccc2nc(-c3ccc(N)cc3)sc2c1	TEAD-YAP block 34.8
NC(=O)NC(=O)COC(=O)c1oc2ccccc2c1COc1ccccc1	none
C#CCOc1ccc(/C=C2/C(=O)ON=C2C)cc1OC	none
Cn1c(CS(=O)(=O)c2ccccc2)c(C#N)c2ccccc21	TEAD-YAP block 34
Cc1oc2cc(OS(C)(=O)=O)ccc2c(=O)c1-c1ccc(Br)cc1	TEAD-YAP block 34
CCN(CC)C(=O)c1ccc(Oc2nnnn2-c2ccccc2)c(OC)c1	TEAD-YAP block 32
CC(C)CCCC(C)Nc1ncnc2sccc12 (stereo not drawn)	TEAD-YAP block 48.0
CCOC(=O)c1ccc(NC(=O)c2ccnn2C)cc1	none
CCCOc1ccc(/C=C2/C(=O)ON=C2C)cc1OCC	none
Cc1cc(/C=C2\Sc3ccccc3N2C)cc(C)[n+]1N1CCN(C)CC1	TEAD-YAP block 73
CCc1ccc(Nc2nc(-c3ccccn3)cs2)cc1	TEAD-YAP block 40
COc1cc([N+](=O)[O-])cc(/C=N/NC(=O)c2ccc(F)cc2)c1O	MITF inh 63, TEAD-YAP block 54
O=C1NC(=O)C(=Cc2cc(O)c(O)c(Br)c2)C(=O)N1	MITF inh 58
CC(=O)c1cccc(-c2ccc(Nc3cccc(N(C)C)c3)nc2)c1	none
Cc1ccc2ncnc(NC3CCCCC3)c2c1	TEAD-YAP block 37
CC(C)n1cnc2c(NC3CC3)nc(N3CCN(Cc4ccc5c(c4)OCO5)CC3)nc21	none
CC1CC(C)CN(C(=O)Cn2c(=O)oc3cc(S(=O)(=O)N4CCOCC4)ccc32)C1 (stereo not drawn)	none
CCOc1ccc(S(=O)(=O)Nc2ccc(-c3cn4ccccc4n3)cc2)cc1	none
CC(C)n1cnc2c(NCCc3ccc(O)cc3)nc(-c3ccccc3)nc21	none
Cc1cc(C(=O)Nc2ccc3ccccc3c2)oc1C	none
O=C(/C=C/c1ccco1)N1CCN(c2ccc(-c3ccccn3)nn2)CC1	none
O=C(CSc1nc(-c2ccccc2)cc(C(F)(F)F)n1)N1CCOCC1	none
CSc1ccc(/C=C(\C#N)c2ccccn2)cc1	none
Cc1csc(Nc2nc(=S)[nH]c3ccccc23)n1	none
O=C(OCC(=O)N1CCN(C(=O)c2ccco2)CC1)c1cc(O)c(O)c(O)c1	MITF inh 81
COC(=O)COc1ccc(NC(=O)C(c2ccccc2)c2ccccc2)cc1	none
O=C(O)CCCN1C(=O)/C(=C\c2ccccn2)SC1=S	TEAD-YAP block 87
Cc1ccccc1-c1nc(CSCC(=O)N2CCOCC2)c(C)o1	none
CC1(C)Cc2c(sc3nc(SCC(N)=O)n(CCc4ccccc4)c(=O)c23)CO1	none
CCC(C)NC(=O)CCNC(=O)c1cn(-c2cccc(OC)c2)c(=O)c2ccccc12 (stereo not drawn)	none
CC(=O)/C=C/c1ccc(OCc2ccccc2)cc1	TEAD-YAP block 44.0
COc1cccc(-c2nn(C)c3sc(C(=O)N4CCN(c5ccccn5)CC4)cc23)c1	TEAD-YAP block 35
Cc1ccc(C)c2[nH]c(=O)c(CCNS(=O)(=O)c3ccc([N+](=O)[O-])cc3)cc12	none
Cn1cc(-c2ccc3cnc(Nc4ccc(-n5cnc(N6CCOCC6)n5)cc4)nc3c2-c2ccccc2)cn1	TEAD-YAP block 98
COc1ccc(-c2ccc(/C=C/C(=O)c3ccco3)o2)cc1	MITF inh 63
CCc1ccc(C2C(C#N)=C(N)N(c3ccc([N+](=O)[O-])cc3Cl)C3=C2C(=O)CC(C)(C)C3)s1 (stereo not drawn)	none
CN1CCN(CCCNc2nc(=S)[nH]c3ccccc23)CC1	none
COc1ccc(C(C)C)cc1-c1cnc2ccc(NCc3ccco3)nn12	TEAD-YAP block 59
CC(=O)NC(c1ccc(C(C)C)cc1)c1cc(Cl)c2cccnc2c1O (stereo not drawn)	TEAD-YAP block 38.4
Nc1nc(Nc2ccc(-n3ccnc3)cc2)nc2c1ncn2-c1ccsc1	none
Cc1cccc(/C=C2\SC(=S)N(CCCC(=O)O)C2=O)c1	TEAD-YAP block 75
O=C1C(Cl)=C(Nc2cccc(O)c2)C(=O)N1c1cccc(Cl)c1Cl	TEAD-YAP block 53.2
O=[N+]([O-])c1cc([N+](=O)[O-])c2cccnc2c1Oc1ccccc1O	MITF inh 68
CCCS(=O)(=O)N1CCCC(c2nc3c(nnn3Cc3ccc(C)cc3)c(=O)[nH]2)C1 (stereo not drawn)	none
Nc1cccc(-c2nc(N)c3ncn(-c4ccsc4)c3n2)c1	TEAD-YAP block 54.3
Cn1cccc1CN1CCN(S(C)(=O)=O)CC1	none
CC(C)(C)NC(=O)c1cc(-c2ccco2)[nH]n1	none
C=CCn1c(SCC(=O)N2CCOCC2)nnc1-c1ccccc1O	none
CCCCCn1c(NN=C2CCCCC2)nc2c1c(=O)[nH]c(=O)n2C	none
CCC(=O)Nc1ccc(C(=O)Nc2nc3c(s2)CCCC3)cc1	none
CC(C)n1cnc2c(Nc3ccc4c(c3)OCO4)nc(Nc3cnccn3)nc21	FBW7 act 12
OC[C@@H]1CCCN1c1ccnc2c(-c3cccc(O)c3)cnn12	TEAD-YAP block 100
CC(C)(C)c1ccc(CNc2cc(N3CCCC3)ccc2[N+](=O)[O-])cc1	none
NC(=O)c1ccc(NCc2ccccc2Cl)c([N+](=O)[O-])c1	none
O=C(O)c1ccc(Nc2nc(-c3ccc(O)c(O)c3)cs2)cc1	MITF inh 92
CCN(CCO)c1ccc(NC(=S)Nc2ccccc2F)cc1	TEAD-YAP block 66
CCOc1ccc(CN2CCN(C(=O)c3ccccc3F)CC2)cc1	TEAD-YAP block 40
CSc1ccc(/C=N\NC(=O)c2ccccn2)cc1	TEAD-YAP block 49.3
Cc1ccc(/C=C2\SC(=S)N(NC(=O)c3ccc(O)cc3)C2=O)o1	MITF inh 54.1
Cc1ccc(Oc2ccc(NC(=O)c3ccncc3)cc2)cc1C	TEAD-YAP block 36
COc1ccc(-c2noc(CN(Cc3ccccn3)CC3CCCO3)n2)c(OC)c1OC (stereo not drawn)	TEAD-YAP block 38.7
FC(F)(F)c1cccc(Nc2nc(NCc3ccccc3)nc(N3CCOCC3)n2)c1	none

Compound activity (PubChem)
